The list is not random: actives were taken first. Their share in the collection is about 2.1%.
PrP UTR inh – suppresses PrP 5' UTR mRNA reporter expression | cell-based PrP 5' UTR mRNA reporter, plate reader | inhibition, % (test concentration not listed) | hit rate 0.35% among 340,000; in the data active = inhibition above about 52%; note: 0 = median of the neutral control wells
PfHsp40 yeast – restores yeast growth despite PfHsp40 toxicity. S. cerevisiae expressing PfHsp40, growth rescue, ATP luminescence. growth rescue, % at 12.5 µM. hit rate 0.68% among 340,000. AID 504582; in the data active = growth rescue above about 28%, passing the limit was not always enough;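 note: yeast W303a lacking pdr1 and pdr3 grown in galactose medium; growth measured after three days at 30 °C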
CCHF vOTU inh-1 – CCHFV vOTU protease inhibition. Pep-AMC fluorescence. inhibition, % at 11.5 µM. hit rate 0.55% among 370,000. AID 651958; note: 0% = vehicle wells with enzyme and 100% = no enzyme wells
PrPC surface inh – reduces human prion protein on the cell surface; P04156; cell surface PrPC, TR-FRET read-out; inhibition, % at 13.8 µM; hit rate 0.43% among 370,000; AID 720596; in the data active = inhibition above about 24%; note: 0% = median of the test wells and 100% = reference compound wells
ugtP null kill – kills S. aureus RN4220 lacking UgtP; S. aureus RN4220 ugtP deletion, OD600 growth, 16 h; growth inhibition, % (test concentration not listed); hit rate 0.54% among 330,000; AID 1259309; in the data active = growth inhibition above about 68%;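 note: plate controls were untreated wells for no effect and antibiotic for full effect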
Sa RN4220 lethal – kills Staphylococcus aureus RN4220 | hit rate 0.33% among 330,000 | S. aureus RN4220 growth, OD600, 16 h | inhibition, % (test concentration not listed); in the data active = inhibition above about 85%;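 note: plate controls were untreated cells for no effect and reference antibiotic for full effect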
CCHF vOTU inh-2 – confirmation of CCHF virus vOTU protease inhibitors; shares compounds with CCHF vOTU inh-1; Recombinant CCHFV vOTU, Pep-AMC fluorescence; inhibition, % at 11.5 µM; hit rate 17% among 1,900; AID 686976
An asterisk follows results filed as active; x = not tested or not shown. Cut-off read from the data, not from the text of the source, unless noted: active = inhibition above about 30%; inactive = the rest.

SMILES	PrP UTR inh	PfHsp40 yeast	CCHF vOTU inh-1	PrPC surface inh	ugtP null kill	Sa RN4220 lethal	CCHF vOTU inh-2
O=C(c1ccccc1)N1CCN(C2CCCCC2)CC1	-24	0	-7	-4	-3	-14	x
COc1ccc(OCC(=O)Nc2ccc(N3CCOCC3)c(Cl)c2)cc1	-7	2	7	6	3	3	x
CCOc1ncccc1C(=O)Nc1cc(S(=O)(=O)N2CCOCC2)ccc1OCC(F)(F)F	-15	1	55*	-4	-4	3	1
CCOC1OC(C(=O)NCc2nc3ccccc3[nH]2)=CC(c2ccccc2)C1CCCO (stereo not drawn)	x	x	x	x	-4	1	x
Cc1ccc(C(=O)OCC(=O)Nc2cc(C(C)(C)C)nn2-c2ccccc2)c(O)c1	-1	3	33*	4	11	1	-6
COc1ccc(C2(c3ccc(OC)cc3)NC(=O)N(CC(=O)N(C)C3CCC(C)CC3)C2=O)cc1 (stereo not drawn)	-4	1	30*	4	2	2	2
COC(=O)c1cccc2c1-c1ccccc1C2=NO	x	x	x	x	21	-1	x
COc1cc2c(cc1OC)CN(CC(=O)Nc1ccc(C)cc1)CC2	-5	0	30*	2	2	2	-22
COc1ccc(N2CC(C(=O)Nc3nnc(C4CCCCC4)s3)CC2=O)cc1 (stereo not drawn)	-21	2	30*	-2	15	0	5
Cc1nnc(N/N=C/c2ccc(O)c([N+](=O)[O-])c2)[nH]c1=O	1	-1	32*	-7	x	x	6
COc1ccc(NC(=O)COc2ccc(C)c(C)c2)cc1S(=O)(=O)N1CCCCC1	-59	1	15	11	4	1	x
CP(=O)(Nc1ccccc1)C(Cl)(Cl)Cl (stereo not drawn)	-16	0	-11	-3	13	0	x
O=C(NN=Cc1ccoc1)c1ccccc1	x	x	x	x	-7	2	x
COCCNC(=S)Nc1ccc2nsnc2c1	-17	0	100*	-15	x	x	-15
CC(C)(C)OC(=O)N1CCC[C@H]1C(=O)NN=Cc1ccc2ncccc2c1	x	x	x	x	11	2	x
O=[N+]([O-])c1nn(-c2ccc(Cl)cc2)n(O)c1=NCc1ccncc1	x	2	4	-31	46	28	x
Cc1cc(C)nc(SCC(=O)N/N=C/c2cccn2-c2cccc(C(F)(F)F)c2)n1	-19	1	30*	3	x	x	2
CCc1c(-c2cccc(F)c2)ncn1CCc1ccccc1OC	x	x	30*	3	x	x	-4
CC1([N+](=O)[O-])COP(=O)(Nc2cccc(Cl)c2)OC1 (stereo not drawn)	-17	-1	38*	-4	x	x	-18
CCC[C@@H](CN1CCC[C@H]1CN1C(N)=NC[C@@H]1Cc1ccccc1)N1C[C@@H]([C@H](C)CC)N(CCc2ccc(Cl)c(Cl)c2)C1=N	-6	3	x	x	x	x	x
CN1N=C(N)c2cn(C3OC(COP(=O)(O)O)C(O)C3O)c3ncnc1c23 (stereo not drawn)	43	2	32*	2	x	x	4
Cc1cc(=O)[nH]c(N/N=C/C=C/c2ccccc2)n1	-2	-1	35*	-1	x	x	-3
O=C(NCc1ccccc1)C(=O)Nc1nc(C23CC4CC(CC(C4)C2)C3)cs1	5	0	-9	1	-5	21	x
CCCCCCCCN1C(=O)[C@H](CC(=O)N2CCCC2)C[C@@]2(C(=O)OCC)CCCC=C12	x	x	34*	-4	x	x	20
CCCn1c(O)c(N=NC(=O)CNC(=O)/C=C/c2ccc(OC)cc2)c2ccccc21	-1	1	21	-5	-1	1	x
CCOc1ccc(NC(=S)Nc2ccc3nsnc3c2)cc1	-42	0	118*	-13	-3	0	92*
CC(=O)N1CCN(c2ccc(N)cc2)CC1	-22	0	38*	-22	1	3	-15
Cc1ccc2c(c1)c(=O)c1c3n2CCN(C(=O)CCl)C3CC1 (stereo not drawn)	12	-1	51*	-9	-1	3	19
